aSyn 5UTR act: Activators via SNCA 5'UTR binding, MLPCN | alpha-synuclein 5'UTR reporter, activators screen | activity score, % (tested at 7.5 µM), hits read low | 7.1% of 300,000 active; in the data active means activity score below about -60%
Large screens that a line does not name were inactive. The list is a sample of the results.

Cc1snc(SCC(=O)c2ccc(Cl)cc2)c1C#N	aSyn 5UTR act -140
O=C(Nc1nccs1)c1ncc(Cl)c(Cl)c1Cl	aSyn 5UTR act -76
Cn1cc([N+](=O)[O-])c(C(=O)Nc2nc(-c3ccc(Cl)cc3)cs2)n1	none
Cc1c(-c2nc(N)nc(Nc3ccccc3)n2)oc2ccccc12	aSyn 5UTR act -134.4
CN(C)CCNC(=O)c1cc2sc3ccccc3c2s1	aSyn 5UTR act -127
COc1ccc(/C=C2\CCC(C3CCCC3)C2=O)cc1 (stereo unspecified)	aSyn 5UTR act -179.1
COc1ccc(OCCSc2nnc3sc4ccccc4n23)cc1	aSyn 5UTR act -131.4
Cc1ccc(NC(=S)NNC(=O)c2nn(C)c(C)c2Cl)cc1	aSyn 5UTR act -276.0
CN1CCN(C(=S)c2ccc(-c3cccc(Cl)c3Cl)o2)CC1	aSyn 5UTR act -113
Cc1cc(C(=O)Nc2cccc(C(=O)O)c2)c(C)o1	aSyn 5UTR act -91.7
COc1ccc(OC)c(/C=C2\SC(=S)N(Cc3cccnc3)C2=O)c1	aSyn 5UTR act -62
Nc1n[nH]c(N)c1N=Nc1ccc(Cl)cc1Cl	aSyn 5UTR act -74
Cc1csc(N/N=C/c2ccccn2)n1	none
Cc1[nH]c2ccccc2c1C(=O)COc1ccccc1	aSyn 5UTR act -113
Cc1cccc2cc(C#N)c(NCc3ccccc3)nc12	aSyn 5UTR act -76
CC(C)(C)N=C1NN=C(c2cc3ccccc3o2)CS1	aSyn 5UTR act -74.3
CSc1ccc(/C=N/NC(=O)c2cccs2)cc1	aSyn 5UTR act -185
COc1ccc(S(=O)(=O)N2CCOCC2)cc1NC(=O)CCNC(=O)c1ccc(Br)cc1	none
Cc1ccc(/C=N/NC(=O)c2ccco2)cc1	aSyn 5UTR act -94
CCc1nnc(NC(=O)C2Cc3ccccc3CN2S(=O)(=O)c2cccs2)s1 (stereo unspecified)	aSyn 5UTR act -105
CC1CCC(NC(=O)N(CCCl)N=O)CC1 (stereo unspecified)	aSyn 5UTR act -138
COc1ccc(C=C(c2nc3ccccc3s2)c2nc3ccccc3s2)cc1O	aSyn 5UTR act -281
Cc1cccc(-c2nc(N)nc(N)n2)c1	aSyn 5UTR act -74
Cc1ccc(-n2nc(C)c(NC(=O)CCl)c2C)cc1C	aSyn 5UTR act -220
Cc1onc(NC(=O)c2ccc(Cl)cc2Cl)c1Br	aSyn 5UTR act -145
Cc1[nH]c2ccccc2c1/C=C/c1nc2ccccc2c(=O)n1CCO	aSyn 5UTR act -62
Cc1noc(C(=O)Nc2sc3c(c2C#N)CCC3)c1Cl	aSyn 5UTR act -67
Cc1ccccc1NC(=O)Cc1nc(CSc2nnc(-c3ccc4c(c3)OCO4)o2)cs1	aSyn 5UTR act -72
COc1ccc(NC(=O)c2csc3c2CCCC3)cc1	aSyn 5UTR act -193.4
Cc1cc(C)c(NC(=O)Nc2ccc3c(c2)OCO3)c(C)c1	aSyn 5UTR act -71
Cc1[nH]n(-c2nc(-c3cccc([N+](=O)[O-])c3)cs2)c(=O)c1C	aSyn 5UTR act -135
O=C(/C=C/c1ccc(F)cc1)NC(=S)NNC(=O)c1cnccn1	none
CCC(C)(C)c1ccc(Oc2ccc(N)cc2)cc1	none
COc1cc(/C=N/Nc2nc3ccccc3s2)ccc1OC(=O)c1ccccc1F	aSyn 5UTR act -387.1
COC(=O)/C=C/COc1ccccc1[N+](=O)[O-]	aSyn 5UTR act -63
CCOC(=O)c1sc(NC(=O)CSc2nc3c(cc2C#N)CCCCCC3)c(C#N)c1C	aSyn 5UTR act -74.0
c1coc(CNc2nc(-c3cccs3)cs2)c1	none
NC(=O)c1ccc(-n2nnnc2Oc2ccccc2C(=O)N2CCOCC2)cc1	aSyn 5UTR act -108
CCOC(=O)c1c(NC2=NS(=O)(=O)c3ccccc32)sc2c1CCCCC2	aSyn 5UTR act -63
COc1cc(NC(=O)c2ccccc2F)ccc1NC(=O)c1cc2ccccc2o1	aSyn 5UTR act -67
CCOC(=O)CN1C(=O)S/C(=C/c2ccc3c(c2)n(C)c(=O)n3C)C1=O	aSyn 5UTR act -155
COc1ccc(CCN2CC(C(=O)N(C)Cc3ccc(C)o3)CCC2=O)cc1 (stereo unspecified)	aSyn 5UTR act -86.9
CCOc1ccc(Nc2nc(-c3cccnc3)cs2)cc1	aSyn 5UTR act -223
COc1c(C(=O)NNC(=O)c2ccccc2Cl)csc1Br	aSyn 5UTR act -85.5
COc1ccc(/C=C/C(=O)c2ccc(NC3=NCCCS3)cc2)cc1OC	aSyn 5UTR act -99
COc1ccc(OC(=O)NCCc2ccccc2)cc1	aSyn 5UTR act -134
O=C(Nc1ccccc1)Nc1ccc2ocnc2c1	aSyn 5UTR act -117
Clc1nc(-c2ccccc2)ncc1Oc1ccccc1	aSyn 5UTR act -64
CN(C)C(=S)Nc1nc2ccccc2s1	aSyn 5UTR act -137
CCOC(=O)c1cc(C(=O)Nc2ccccc2F)nn1C	aSyn 5UTR act -159
COc1cc2c(c(OC)c1OC)-c1ccc(OC)c(=O)cc1[C@@H](N(C)CC#CCO)CC2	none
O=C(Nc1cc([N+](=O)[O-])ccc1O)c1cccc([N+](=O)[O-])c1	aSyn 5UTR act -96
CC1CCCN(C(=O)CSc2nnc(-c3cccs3)o2)C1 (stereo unspecified)	aSyn 5UTR act -78.9
CC#CC(=O)N1CCC(C(=O)Nc2ccc(Oc3ccccc3)nc2)CC1	aSyn 5UTR act -175
COc1ccc(C(NC(=O)C(C)C)c2ccc3cccnc3c2O)cc1 (stereo unspecified)	none
CC(=Nc1ccccc1)c1sc2ccccc2c1O	aSyn 5UTR act -383
N/C(=N\OC(=O)COc1ccccc1)c1ccncc1	aSyn 5UTR act -82
CC1CCN(C(=O)c2cc3ccccc3o2)CC1	aSyn 5UTR act -131
N#CC(c1cccc(Cl)c1)c1ccc2c(C(F)(F)F)cc(C(F)(F)F)nc2n1 (stereo unspecified)	none
O=[N+]([O-])c1cccc(NC(=S)Nc2nc(-c3ccc(Cl)cc3Cl)cs2)c1	none
CN(C)c1cccc(C(=O)Nc2cccc(F)c2)c1	aSyn 5UTR act -175
O=C(CCl)NC(Cc1ccccc1)c1ccccc1 (stereo unspecified)	none
COC(=O)Cn1c(=NC(=O)c2ccc(Cl)s2)sc2cc(C)ccc21	aSyn 5UTR act -184
COc1ccc(NC(=O)n2ncc3c(C)cccc32)cc1OC	aSyn 5UTR act -165
CCOC(=O)c1cc(-c2ccc3c(c2)OCCO3)n[nH]1	aSyn 5UTR act -173.7
COc1ccc(C)cc1NC(=O)CNC(c1ccccc1)c1ccc(C)cc1 (stereo unspecified)	none
CCNC(=S)Nc1ccc(-c2nc3ccccc3[nH]2)cc1	aSyn 5UTR act -161
CCCc1ccc(-c2cc(C(=O)NCCc3ccc(S(N)(=O)=O)cc3)c3ccccc3n2)cc1	aSyn 5UTR act -115
CCc1c(C)sc(NC(=O)c2cc(C)on2)c1C#N	aSyn 5UTR act -103
CC(/C=N/Nc1nc(C)cc(=O)[nH]1)=C\c1ccccc1	aSyn 5UTR act -67.4
CCOC(=O)c1ccc(NC(=O)N(CC)CC)cc1	aSyn 5UTR act -115
COc1ccc(C(=O)/C=C(\C)Nc2ccc3c(c2)OCO3)cc1	aSyn 5UTR act -169.5
O=C(Nc1nnc(C2CC2)s1)C1Cc2ccccc2CN1S(=O)(=O)c1ccccc1F (stereo unspecified)	aSyn 5UTR act -178
O=C1CN(c2ccccc2)C(=S)N1C(=O)c1ccc(Br)cc1	aSyn 5UTR act -149.9
COc1ccc(C2CC(c3ccccc3)=NN2C(=O)COC(=O)c2cccnc2)cc1 (stereo unspecified)	aSyn 5UTR act -62
Cc1ccc(-n2nc3c(n2)/C(=N/O)CC/C3=N\O)cc1	aSyn 5UTR act -89
CC(C)NC(=O)c1ccc2c3n(nc2c1)-c1ccc(Cl)cc1CO3	aSyn 5UTR act -176
FC(F)Sc1ccc(N=C2NN=C(c3ccc4c(c3)OCCO4)CS2)cc1	aSyn 5UTR act -127.2
Oc1[nH]c2c(Cl)cc(Cl)cc2c1N=NC(=S)NCC1CCCO1 (stereo unspecified)	none
